In the library only some 0.93% were active in any assay of this set; here they are far more common.
CDC25B CDK2 inh = human CDC25B-CDK2/CyclinA binding inhibition | z-score (concentration not given with the values) | P30305+P24941 | HTRF CDC25B-CDK2/CyclinA binding, anti-His/anti-Flag; active compounds read high | AID 1259370 | 94,000 compounds, 0.72% hits; in the data active means z-score above about 3.2
HIV TAR-Tat = HIV-1 TAR-Tat binding disruption. 100,000 compounds, 0.6% hits. HIV-1 TAR RNA, Tat peptide displacement FRET; active compounds read high. z-score (test concentration not listed); active means z-score of 3 or more in at least 2 runs
A number is an active result.

How did Cc1c(C(=O)O)sc2ncnc(N3CCC(c4ccccc4)C3)c12 (stereo not drawn) do in these assays?
HIV TAR-Tat: inactive

Results for CCCNc1ncnc2onc(-c3cc(F)cc(F)c3)c12 ?
HIV TAR-Tat: inactive

What do the screens show for `NC(=O)C1CCN(C(=O)CCc2nc3sc4c(c3c(=O)[nH]2)CCCCC4)CC1`?
HIV TAR-Tat: 19.4

What do the screens show for `O=C(CCCc1nc(-c2ccco2)no1)Nc1cccc(Cl)c1`?
CDC25B CDK2 inh: inactive; HIV TAR-Tat: inactive

What do the screens show for `CCOC(=O)N1CCc2c(sc3c2C(=O)NC(c2ccccc2)N3)C1` (stereo not drawn)?
CDC25B CDK2 inh: inactive; HIV TAR-Tat: inactive

How did CCOC(=O)N1CCc2c(sc3c2C(=O)NC(c2ccc(OC)cc2)N3)C1 (stereo not drawn) do in these assays?
CDC25B CDK2 inh: 16; HIV TAR-Tat: inactive

Results for O=S(=O)(c1cccc2nsnc12)N1CCN(c2cc(-c3ccc(F)cc3)ncn2)CC1 ?
HIV TAR-Tat: inactive

Results for COc1ccccc1C1CC(=O)N2CN(Cc3ccco3)CSC2=C1C#N (stereo not drawn) ?
CDC25B CDK2 inh: inactive; HIV TAR-Tat: inactive

How did COc1ccc(-c2cc(-c3ccc(Cl)cc3)nc(N)n2)cc1 do in these assays?
CDC25B CDK2 inh: inactive; HIV TAR-Tat: inactive

Results for N#CC1=C2SCN(c3ccccc3F)CN2C(=O)CC1c1c(F)cccc1Cl (stereo not drawn) ?
CDC25B CDK2 inh: inactive; HIV TAR-Tat: inactive

What do the screens show for `Cc1cccc(-c2nc3sc(C)cc3c(=O)o2)c1`?
CDC25B CDK2 inh: 7.6; HIV TAR-Tat: inactive

What do the screens show for `COCCCNC(=O)Nc1ccc2c(c1)CCN2S(=O)(=O)c1ccccc1`?
HIV TAR-Tat: inactive

Results for O=S(=O)(O)c1ccc2[nH]c(=S)sc2c1 ?
CDC25B CDK2 inh: inactive

Results for O=C(O)c1cccc(O)c1O ?
HIV TAR-Tat: 9.6

What do the screens show for `COc1cccc(-c2nc3c(c(=O)[nH]2)Cc2cc(Cl)ccc2O3)c1O`?
CDC25B CDK2 inh: inactive; HIV TAR-Tat: 4.89

Results for CCCN1CCN(c2cc(NCCCOCC)c3c4c(onc24)-c2ccccc2C3=O)CC1 ?
CDC25B CDK2 inh: inactive; HIV TAR-Tat: 6.3

How did CCc1ccccc1N1CSC2=C(C#N)C(c3cccc(F)c3)CC(=O)N2C1 (stereo not drawn) do in these assays?
CDC25B CDK2 inh: 6.32; HIV TAR-Tat: inactive

What do the screens show for `Cc1ccc(C)n1-c1cc(C(=O)O)ccc1Cl`?
CDC25B CDK2 inh: inactive

What do the screens show for `CCOC(=O)c1cc(CO)cc(C(=O)OCC)c1`?
CDC25B CDK2 inh: inactive

How did CCN(CCCNS(=O)(=O)c1ccc2c(c1)C(C)(C)C(=O)N2C)c1ccccc1 do in these assays?
HIV TAR-Tat: inactive

Results for CCCCN(C)CCNS(=O)(=O)c1cc(Br)cc2c1N(C(C)=O)CC2 ?
CDC25B CDK2 inh: 7.4

What do the screens show for `COc1ccc(-c2cc3c4c(C)n(C)c(C)c4c(C)nn3c2)cc1`?
CDC25B CDK2 inh: inactive; HIV TAR-Tat: 11.1

Results for O=C(O)CCC(=O)N1CCSc2ncccc21 ?
CDC25B CDK2 inh: inactive; HIV TAR-Tat: inactive

Results for N#CC1=C2SCN(c3ccccc3F)CN2C(=O)CC1c1ccc(Br)cc1 (stereo not drawn) ?
CDC25B CDK2 inh: inactive; HIV TAR-Tat: inactive

What do the screens show for `CN(C)[C@@H]1C(=O)C(C(=O)NCN2CCCC2)=C(O)[C@@]2(O)C(=O)C3=C(O)c4c(O)cccc4[C@@](C)(O)C3CC12` (stereo partly drawn)?
HIV TAR-Tat: 14

Results for CCOc1cc(CNc2ccc3[nH]c(=O)[nH]c3c2)cc(Br)c1OCC ?
CDC25B CDK2 inh: inactive; HIV TAR-Tat: inactive

What do the screens show for `COc1cc(C2Nc3cccc4cccc(c34)N2)ccc1O`?
CDC25B CDK2 inh: inactive; HIV TAR-Tat: 7.3

How did COc1ccc(-c2nnc3c4cc5c(cc4n(Cc4ccccc4)cc2-3)OCCO5)cc1 do in these assays?
CDC25B CDK2 inh: inactive; HIV TAR-Tat: inactive

How did O=C(CSC1=Nc2ccccc2C2=NC(Cc3c[nH]c4ccccc34)C(=O)N12)NC1CCCCC1 (stereo not drawn) do in these assays?
HIV TAR-Tat: inactive

Results for CC1CSc2ccc(S(=O)(=O)Nc3ccc(F)cc3Cl)cc2NC1=O (stereo not drawn) ?
HIV TAR-Tat: inactive

What do the screens show for `CSc1cccc(NC(=O)CCC2=NS(=O)(=O)c3ccccc3N2)c1`?
HIV TAR-Tat: inactive

What do the screens show for `COc1cc2nc(Nc3ccc(F)cc3)nc(N)c2cc1OC`?
CDC25B CDK2 inh: 12.8; HIV TAR-Tat: inactive

How did CSc1ccc(NC(=O)NCCCN2CCc3ccccc3C2)cc1 do in these assays?
CDC25B CDK2 inh: inactive; HIV TAR-Tat: inactive

How did NC(c1ccccc1)c1c(O)ccc2ccccc12 (stereo not drawn) do in these assays?
CDC25B CDK2 inh: inactive

What do the screens show for `CCOc1ccccc1NS(=O)(=O)c1cccc2cccnc12`?
CDC25B CDK2 inh: inactive

Results for CCOC(=O)CCc1c(C)nn(-c2ccc(N3CCOCC3)nn2)c1C ?
CDC25B CDK2 inh: inactive; HIV TAR-Tat: inactive

What do the screens show for `CN1CCN(C(=O)c2cc3c(s2)-c2ccccc2SC3)CC1`?
CDC25B CDK2 inh: inactive; HIV TAR-Tat: inactive

Results for CCOC(=O)N1CCN(c2cc(NCC(=O)O)c3c4c(onc24)-c2ccccc2C3=O)CC1 ?
CDC25B CDK2 inh: 3.17; HIV TAR-Tat: inactive

How did CC1Cc2ccccc2N1C(=O)CN(C)S(=O)(=O)c1ccc2c(c1)C(C)(C)C(=O)N2C (stereo not drawn) do in these assays?
HIV TAR-Tat: inactive

What do the screens show for `COc1ccccc1-c1cc(C(F)(F)F)n2ncc(C(=O)N3CCCC3c3ccco3)c2n1` (stereo not drawn)?
CDC25B CDK2 inh: inactive; HIV TAR-Tat: inactive

How did CCOC(=O)N1CCc2c(sc3c2C(=O)NC(c2cccc(Br)c2)N3)C1 (stereo not drawn) do in these assays?
CDC25B CDK2 inh: 6.4; HIV TAR-Tat: inactive

What do the screens show for `CC(=O)OC[C@@]1(O)C[C@@]23CC[C@@H]4c5ccoc5C=C[C@@]4(C)[C@@H]2CC[C@@H]1C3`?
HIV TAR-Tat: inactive

What do the screens show for `Cc1ccc2c(Cl)c(C(=O)N(Cc3ccc(C)o3)C3CCS(=O)(=O)C3)sc2c1` (stereo not drawn)?
CDC25B CDK2 inh: inactive; HIV TAR-Tat: inactive

What do the screens show for `COc1ccccc1Cn1cc2c(-c3ccc(F)cc3)nnc-2c2cc3c(cc21)OCO3`?
CDC25B CDK2 inh: inactive; HIV TAR-Tat: inactive

How did Cc1ccc(S(=O)(=O)c2nc(S(C)(=O)=O)sc2NC(C)c2ccccc2)cc1 (stereo not drawn) do in these assays?
CDC25B CDK2 inh: inactive; HIV TAR-Tat: inactive

How did CCOC(=O)CSc1ccc([N+](=O)[O-])cc1Cl do in these assays?
CDC25B CDK2 inh: inactive

What do the screens show for `N#CC1=C2SCN(C3CCCCC3)CN2C(=O)CC1c1ccc(Br)cc1` (stereo not drawn)?
CDC25B CDK2 inh: inactive; HIV TAR-Tat: inactive

Results for O=C(CSc1nnc(-c2cccnc2)o1)NC1CCCC1 ?
CDC25B CDK2 inh: inactive; HIV TAR-Tat: 4.6

What do the screens show for `O=C(O)c1cccc(Nc2cc(N3CCOCC3)c3noc4c3c2C(=O)c2ccccc2-4)c1`?
CDC25B CDK2 inh: inactive; HIV TAR-Tat: 7

How did COc1ccc(CCn2c(C)c3c(C)nn4cc(-c5ccc(C)o5)cc4c3c2C)cc1OC do in these assays?
CDC25B CDK2 inh: inactive; HIV TAR-Tat: 34.7

How did Cn1c(=O)c2c(c3ccccc31)OC(=O)CC2c1ccccc1 (stereo not drawn) do in these assays?
CDC25B CDK2 inh: inactive; HIV TAR-Tat: inactive

What do the screens show for `Cc1c(C)n(-c2ccccc2)c2ncn(CC(=O)N(C)Cc3ccco3)c(=O)c12`?
HIV TAR-Tat: inactive

What do the screens show for `Cn1c2c(c(=O)[nH]c1=O)C(c1ccc([N+](=O)[O-])o1)C1=C(N2)c2ccccc2C1=O` (stereo not drawn)?
CDC25B CDK2 inh: inactive; HIV TAR-Tat: 3.6

What do the screens show for `CCc1ccc(S(=O)(=O)c2nnn(-c3ccc(C)cc3)c2N)cc1`?
CDC25B CDK2 inh: inactive; HIV TAR-Tat: inactive

Results for COc1cccc(Nc2cc(N3CCN(C)CC3)c3noc4c3c2C(=O)c2ccccc2-4)c1 ?
CDC25B CDK2 inh: 11; HIV TAR-Tat: inactive

Assay outcomes (PubChem)
